Pf Dd2 growth – blocks in vitro growth of P. falciparum Dd2. P. falciparum Dd2 growth, SYBR Green, 72 h. Potency, µM (top dose mostly 28.9 µM), for inactives: at the top dose activity, negative = inhibition, most hits filed as inhibitors. 4.3% of 120,000 active; active = well fitted inhibition curve with a large enough effect;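 also: plate controls were DMSO vehicle for no effect and reference drug for full effect; nearly all actives have a fitted effect of over 65% in size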
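Readout: SYBR Green fluorescence, 485 nm excitation, 535 nm emission, after ~16 h lysis at 37C. Before that, Dd2-infected red cells (2.5% hematocrit) grew 72 h with compound, 29 uM top final concentration.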
Active calls of the source: *; i = inactive; [ ] = dose if it differs, or a comment. Only a selection was taken, and hits are over-represented in it overall. Potency is read from the fitted curve at half-maximal effect.

SMILES	Pf Dd2 growth
COc1ccc(C(=O)N[C@@H]2CCC[C@@H]2C(=O)NCc2ccc(C)cc2)cn1	-5%
O=C(NCc1ccco1)N1C[C@@H](c2ccc(F)cc2)[C@@H]2[C@H]1C1CCN2CC1	11%
OC(c1cccc(C(F)(F)F)c1)c1nc(Nc2ccc(F)cc2)n[nH]1 (stereo not drawn)	-21%[44.1 µM]
COc1ccc(C2Cn3cnc(-c4nc(-c5ccc(OC(C)C)cc5)no4)c3CO2)cc1 (stereo not drawn)	11µM*
Cc1cn2nnc(C(=O)NCCc3cccs3)c2c(=O)[nH]1	-6%
CCOc1ccccc1CNC(=O)c1ccc(Cn2c(SCc3ccccc3)nc3cccnc32)cc1	11µM*
CCNC(=O)N1CCCC1C(=O)Nc1ccccc1-c1ccc(OC)cc1 (stereo not drawn)	6%
O=C(C1CC1)N1CCC(N2CC3CC(C2)[C@H]2CCCC(=O)N2C3)CC1 (stereo partly drawn)	-6%
Cc1nc(-c2cccnc2)ncc1C(=O)N1CC[C@](C)(O)C(C)(C)C1	9%
CC(=O)c1cc(CN(CCc2ccccc2)CC2CCCN(C)C2)cs1 (stereo not drawn)	13µM*
COc1ccc(OC)c(CNC(=O)c2ccc3c(c2)c(C)c(C)n3C)c1	-17%
O=C1NC2(CCN(Cc3ccc(F)cc3)C2)Oc2ccccc21 (stereo not drawn)	11µM*
Cc1cccc(NC(=O)Cn2nnc(C(=O)NCc3ccco3)c2N)c1	25%
Cc1cnc(CC2CCN(S(=O)(=O)c3cn(C)cn3)C2)n1C(C)C (stereo not drawn)	-12%
CCCS(=O)(=O)N1CCC2(CC1)C(OC)CN2c1cccc(F)c1 (stereo not drawn)	i
COCCCNC(=O)c1ccc2c(c1)N(Cc1ccccc1F)C(=O)c1ccccc1S2=O (stereo not drawn)	i
O=C(N[C@@H]1CCOC[C@H]1OCc1cscn1)c1ccc(N2CCCC2=O)cc1	-16%
CC(C)c1ccc(CC(=O)N2CCCc3ncc(C(=O)Nc4ccccn4)cc32)cc1	7.9µM*
CCS(=O)(=O)N(C1CC1)C1CCOC2(CCN(C(=O)c3cccc(C)c3)CC2)C1 (stereo not drawn)	-9%
Fc1ccc(C2Cn3nnc(-c4nc(-c5cccnc5)no4)c3CO2)cc1 (stereo not drawn)	i
CN(C)c1cc(N2CCCC(NC(=O)Cc3cccs3)C2)ncn1 (stereo not drawn)	36%[5.79 µM]
Cc1cccc(NC(=O)CN2C(=O)C(c3ccccc3)=NC23CCCC3)c1C	-24%
Cc1cc(C(=O)NCC2(COc3ccc(S(C)(=O)=O)cc3)C[C@@H](O)[C@@H](O)C2)n(C)n1 (stereo partly drawn)	10%
COc1ccccc1Nc1c2c(nc3ccc(NC(=O)/C=C/c4cccc(OC)c4OC)cc13)CCCC2	1.1µM*
Cc1ccc(N2CCC(N)C2=O)cc1C (stereo not drawn)	i
SMILES	Pf Dd2 growth
Cc1noc(-c2ccc3c(c2)OCO3)c1C(=O)NCc1ccccc1	5%
COCCN1Cc2ccc(Nc3ccc(OC)cc3)nc2C(C)(C(=O)NC(C)C)C1 (stereo not drawn)	13µM*
CC1(COc2ccccc2)COc2ccc(C(=O)NCCc3ccccn3)cc2N1 (stereo not drawn)	i
CC(=O)c1ccc(C(=O)N(Cc2cccnc2)c2nc3c(Cl)cccc3s2)cc1	-22%
O=C(c1nnn2c1COC(c1ccccc1)C2)N1CCN(C(=O)C2(c3ccccc3)CC2)CC1 (stereo not drawn)	-13%
O=C1NC2(CCN(Cc3ccsc3)CC2)Oc2ccccc21	-23%[44.1 µM]
CC(C)C1c2nccn2CCCN1C(=O)CCn1cccn1 (stereo not drawn)	-15%
COc1ccc2c(C)c(C(=O)N3CCCC3c3c(C)noc3C)oc2c1 (stereo not drawn)	-13%
O=C1NCCCCCCN(S(=O)(=O)c2cccc(F)c2)[C@H]2CCCC[C@@H]12	-15%
O=C(NC1CCCC1)N1CCCC(c2nn[nH]n2)C1 (stereo not drawn)	24%
COC1C(=O)N(c2cccc(F)c2)C12CCN(C(=O)CC1CCN(C(C)=O)CC1)CC2 (stereo not drawn)	-7%
O=C(C1CCCC1)N1CC(c2nc(CCOCC3CCOCC3)no2)C1	i
Cc1cnc(C)c(N2CCN(Cc3nc(-c4sccc4C)oc3C)CC2)n1	i
O=C(Cn1ncc2ccccc2c1=O)NC1CCCc2c1[nH]c1c(Cl)cccc21 (stereo not drawn)	-5%
COc1ccccc1OCCn1cc(C(=O)c2cccs2)c2ccccc21	i
COc1cccc(CCC(=O)N2CC(c3nnc(-c4ccncc4)o3)C3(CCOCC3)C2)c1 (stereo not drawn)	-7%
O=C(Cc1ccccc1)N1[C@H]2CC[C@@H]1c1cnc(-c3ccccc3)nc1C2	i
Cc1ccc(CN(Cc2ccco2)C(=O)COc2ccc(Cl)cc2Cl)cc1	-23%
CC1(c2ccccc2)N(Cc2ncccn2)C(=O)OC12CCN(Cc1cccc(OC(F)(F)F)c1)CC2 (stereo not drawn)	i
Cc1ccccc1NC(=O)COc1ccc(-c2nnc3n2CCCC3)cc1	11µM*
CC(C)Cn1nc2n(c1=O)CCN(S(=O)(=O)c1cccs1)CC2	-7%
O=C(NCCCN1CCCC1=O)C1Cn2cccc2C(=O)N1Cc1cccnc1 (stereo not drawn)	4%
CCCC(=O)N1Cc2ccccc2CC2(CCCN2Cc2ccncc2)C1 (stereo not drawn)	8.9µM*
C=CCNC(=O)N[C@H]1C[C@@H](C(=O)N[C@@H](Cc2ccc(OC)cc2)C(N)=O)N(C(=O)CC(C)(C)C)C1	-2%
Cc1ccn2c(Nc3ccc4c(c3)OCCO4)c(-c3ccc(Cl)s3)nc2c1	-3%
SMILES	Pf Dd2 growth
COCCN(C)C[C@H]1C[C@H](CO)CN(C(=O)c2ccc(OC)c(F)c2)C1	3%
O=C1NCC(=O)N2CCN(C(=O)Nc3ccccc3Oc3ccccc3)CC12 (stereo not drawn)	-9%
CC(C)[C@@H](N)C(=O)N1CCC(Oc2ccccc2F)(C(=O)O)CC1	-23%
Cc1ccsc1CN(Cc1ccco1)c1cnc(S(C)(=O)=O)nc1C(=O)Nc1ccc(Cl)cc1	4.5µM*
O=C(NCc1ccc(F)cc1F)C1CCCN(c2cn[nH]c(=O)c2)C1 (stereo not drawn)	3%
CC1=NOC2(CCN(C(=O)c3ccc(C(F)(F)F)cc3)CC2)C1	13%[44.1 µM]
COc1ccc(-c2ccccc2NC(=O)C2CCCN(Cc3c(O)cccc3OC)C2)cc1 (stereo not drawn)	1.8µM*
Cc1noc(-c2cn(C3CCCN(C(=O)c4ccc(F)cc4)C3)nn2)n1 (stereo not drawn)	-1%
CC[C@H]1CN2CC[C@H]1C[C@@H]2CNCc1ccc(OC)cc1	8.9µM*
COc1ccc(CCC(=O)NCCC2CCN(C(=O)Nc3ccc(C)cc3)CC2)cc1	i
Cc1ccc(CNC(=O)Cn2cccc2-c2nc(-c3ccc(F)cc3)no2)cc1	-10%
O[C@]12CCNC[C@H]1CN(Cc1ccc(C(F)(F)F)cc1F)CC2	-27%
CCN(CC)Cc1cnc2c(C(=O)N3CC[C@H]4CNC[C@H]43)cnn2c1	-6%
COc1ccccc1CC(=O)N1CCC2(CC1)N=C(c1ccc(Cl)cc1)NO2	-35%
COc1ccc(NC(=O)c2cc3c(n2C)CCN(Cc2ccc(F)cc2)C3)cc1	2.5µM*
CN(Cc1ccccc1)C(=O)c1ccc(CSc2nc3cccnc3n2Cc2ccccc2)cc1	10µM*
COc1ccc(NC(=O)CSc2nc(-c3ccccc3)nc3cc(=O)[nH]n23)cc1	i
O=C(COc1ccc(-c2nnc3n2CCCC3)cc1)Nc1ccccc1	7.9µM*
COCCCNC(=O)C1Cn2cccc2C(=O)N1Cc1ccccc1 (stereo not drawn)	21%
CC(=O)N1CCC(NC[C@H]2C[C@@H]3CCN2C[C@@H]3c2cc(C3CCCC3)nc(C)n2)CC1	i
CCOC(=O)CCNC(=O)N1CCC(Oc2ncccc2C(=O)N2CCOCC2)C1 (stereo not drawn)	-3%
CC[C@@H]1[C@@H](NC(=O)CC2Cc3ccccc3C2)[C@@H]2CCO[C@H]12	-3%
